The source of these data is publication PMC13494018.

Unmarked numbers belong to inactive results. How the calls were made is not given here.

First the molecules themselves.
B1: design_622_fcc41892-afde-4fb9-b6e8-b664fffd6a75_256_dldesign_0_cycle1_af2pred (protein)
chain: SAAAVAAAAAAASARQASAALEEALATGTPEEVLRAAETALKMAEVLAWAGEQSPAAQAALDALRAKAEAARKAVAAA
B2: design_621_7e0052dc-ae49-49a0-b99f-9f3ee649cc2f_1427_dldesign_0_cycle1_af2pred (protein)
chain: AAAAAEAAALAQINALTATAVAAAKDPATQPVANAALGQASALAIAQHKVDPAAGAKASQALAAGVEATAAARAAAKAAAAAAAA
B3: design_621_7e0052dc-ae49-49a0-b99f-9f3ee649cc2f_505_dldesign_0_cycle1_af2pred (protein)
chain: AAAAAARAAALAVRDKYAAKAKEYAAEAEKYAPTDARVKELLDQGKAEAAKGDAALAAGDYAAAEGYYALAYAYYSAALNRALA
B4: design_621_7e0052dc-ae49-49a0-b99f-9f3ee649cc2f_1809_dldesign_0_cycle1_af2pred (protein)
chain: GAELVRRTIEASARTARRAVEEARERAKTPEEVEAAAESARRILQVAVDIGANYPEVAGEAEELAAEVGEEAERTLEEARKEY
B5: design_621_7e0052dc-ae49-49a0-b99f-9f3ee649cc2f_1226_dldesign_0_cycle1_af2pred (protein)
chain: MEAEEYLEKAKEAAEKAKEAAAKGDLAAANAYLGKAIEYAAKAQEVGTPEIAEKANAELARAVKAVQAVAAKVAAA
B6: design_621_7e0052dc-ae49-49a0-b99f-9f3ee649cc2f_896_dldesign_0_cycle1_af2pred (protein)
chain: SAAAAAAAAAKAVAAKTAEALVKQAEALIKEAEKSTKEEGLKLRKAAAENYKLAGTLYEQAGDTATAKKLKEEGEKVEKEAEEKA
B7: design_621_7e0052dc-ae49-49a0-b99f-9f3ee649cc2f_1041_dldesign_0_cycle1_af2pred (protein)
chain: DPAAVAAAEDMWAIAQQTWAAFTANAATITPAQARQYAAVFATAAVAMEDAARRVSPELAVGYRARAAEMRARAAAARAAAAA
B8: design_621_7e0052dc-ae49-49a0-b99f-9f3ee649cc2f_1483_dldesign_0_cycle1_af2pred (protein)
chain: AEAERLLAEARAAVAKGRAAGLAAAEAGLGAALEAARAMDAEARALAAAAEAAGHPEVAEEIRRAAGAAINEVLARASQVALAKAA
B9: design_622_fcc41892-afde-4fb9-b6e8-b664fffd6a75_169_dldesign_0_cycle1_af2pred (protein)
chain: AQRETIKNGILAMMRALALALDDPEKREEMIEALAGIAAQLPKEEGVRVIKEAAKEVAAKYPEKAEEILEAGERAVELAKKLS
B10: design_621_7e0052dc-ae49-49a0-b99f-9f3ee649cc2f_1478_dldesign_0_cycle1_af2pred (protein)
chain: AQALLDGVKRSSELAKEAEKYDPEAGKKILEVRTKGSAEASAVAVAGGTDAAVAAIAEKAAEEAKKLYEEAKKRAEERERE
B11: design_621_7e0052dc-ae49-49a0-b99f-9f3ee649cc2f_1562_dldesign_0_cycle1_af2pred (protein)
chain: EEKKEEARERGEELVKEAEELAEKAAATSALAAMEAAEYALEVQQEIVELYSEAGDEEGLEEFSARVNKIVAYLQKAALEAQKAEA
B12: design_621_7e0052dc-ae49-49a0-b99f-9f3ee649cc2f_2068_dldesign_0_cycle1_af2pred (protein)
chain: DETLKKAKEALKKAAKAAKKIGDEEIAKKVEEALKLLTPESAELALAMAEALLASLKTADGKENAAKIATALRSGVANVAAA
B13: design_621_7e0052dc-ae49-49a0-b99f-9f3ee649cc2f_2499_dldesign_0_cycle1_af2pred (protein)
chain: AAAQQTFQNFLGYATLAAAYLATVDPAAAEELMALAAKARADPEKAKEYFAKAKELLTKHLDKLAAYSPEAGQAAQNAIDAANTLL
B14: design_621_7e0052dc-ae49-49a0-b99f-9f3ee649cc2f_590_dldesign_0_cycle1_af2pred (protein)
chain: SERKESVDAGVKAAADIGKYQAKEIAKEDPEKGAAYLKEVEETYEKALASSPEEAFALTNAAFRANAKLAAAAAAKKAAAA
B15: design_621_7e0052dc-ae49-49a0-b99f-9f3ee649cc2f_501_dldesign_0_cycle1_af2pred (protein)
chain: GAEQVAFQTIVAGARHAARLENEEAAKEIAKVYADIAANLSKETQQKVLEAAKKIAKETEAGKKNGEIVVKELEKALEA
B16: design_621_7e0052dc-ae49-49a0-b99f-9f3ee649cc2f_1640_dldesign_0_cycle1_af2pred (protein)
chain: GKKEEADKLVEEGNKLFEEAEALAKEGKVAEGSSKLIEGIKLYAEAAKLYREVDPAKADELYATAHAKSAKVNKLLLAAAR
B17: design_621_7e0052dc-ae49-49a0-b99f-9f3ee649cc2f_624_dldesign_0_cycle1_af2pred (protein)
chain: AEAAKKKVEELLAKAKEEAKKALEDPANIEKYRAEMSKLIAEANRIGIASTPEVNTLAGSGIEEVLKLLDEAVKKAK
B18: design_621_7e0052dc-ae49-49a0-b99f-9f3ee649cc2f_1792_dldesign_0_cycle1_af2pred (protein)
chain: EEAARQALLEAVTKTAIDLIKKADEAAKTDPAQAELYAYQAASLIASVLHQDPEKGKEVLEIAKKSAFGELITKKTEEMLKKIDAA
B19: design_622_fcc41892-afde-4fb9-b6e8-b664fffd6a75_148_dldesign_0_cycle1_af2pred (protein)
chain: GAAEEAAKVAAKGKALTDQAAAGDLETANALLGEALALLEEVARTGSPEAVAAAQAAVAALSKVVLAKAAA
B20: design_622_fcc41892-afde-4fb9-b6e8-b664fffd6a75_178_dldesign_0_cycle1_af2pred (protein)
chain: AAAAKAAAAAAAKAQTAEARALVEEAERLAETDPELAIEVARRAIALANRAALAAQRIGDAATAAEAMAVAERAAEVLTRAGRRARA
B21: design_621_7e0052dc-ae49-49a0-b99f-9f3ee649cc2f_2346_dldesign_0_cycle1_af2pred (protein)
chain: AEVAEIAKKTAEEVKKLIEAGAPAEEAAAVLNAGIAAVIKAAKAAGPASAADLGKAMDIFKETAELIVAYERERAAEAA
B22: design_622_fcc41892-afde-4fb9-b6e8-b664fffd6a75_254_dldesign_0_cycle1_af2pred (protein)
chain: VDPEAQAKAEAEKMLEETKKAAEESPELAAETLNKGMAEMVKLAQANPEANEIYMKYGIEAAKKASEYIKELQEKRA
B23: design_621_7e0052dc-ae49-49a0-b99f-9f3ee649cc2f_1174_dldesign_0_cycle1_af2pred (protein)
chain: AEKDEIVEKLLRAAGTATYVAYAFKDDAATKAKATATNQKAREAIQLLGTDFSPEAVALAKEAIEDAEKLKAELEAAQA
B24: design_622_fcc41892-afde-4fb9-b6e8-b664fffd6a75_7_dldesign_0_cycle1_af2pred (protein)
chain: NEHLKEAAKHLEKAIEADAETALQLAQEALSHLLAALREASPEVRPLVEEAISHVTQALVYLSEGGETVEKGREELKKALEHAEKAAA
B25: design_621_7e0052dc-ae49-49a0-b99f-9f3ee649cc2f_606_dldesign_0_cycle1_af2pred (protein)
chain: DVAEVLVRTAQAVARQAQAAAALSPEEALAVAQANQQTVAVLLAAAKAAGSAEAVAAAQQAQATVAAVIAAAQARLAA
B26: design_621_7e0052dc-ae49-49a0-b99f-9f3ee649cc2f_1278_dldesign_0_cycle1_af2pred (protein)
chain: AANAAEQAARLGKALASAAKNAIEAGNLESARKIAEVAVAAGEEAAELAVKYLEAEDPEAGKIFRELVEEEKARRAAEAA
B27: design_621_7e0052dc-ae49-49a0-b99f-9f3ee649cc2f_591_dldesign_0_cycle1_af2pred (protein)
chain: GEEEEKKKEVIEKRQEVLKLLAEAVRVGMEADPELASKAASESLELIAKADKYLKEGKYEEALAELEKAKEYVEKMLKEAKALLAAKL
B28: design_621_7e0052dc-ae49-49a0-b99f-9f3ee649cc2f_741_dldesign_0_cycle1_af2pred (protein)
chain: MEELKKAAEAAEKLAEVTLAIAKQADPKLAEKAKKLKEEVKKVYEEGKKDPSTAKEKLKELEKLSKEITELAAEASKLAVAKAA
B29: design_621_7e0052dc-ae49-49a0-b99f-9f3ee649cc2f_449_dldesign_0_cycle1_af2pred (protein)
chain: SSNVEKAKELARNLTESAALDPASGALAGRALLAAARNAAAALTPEQSAALAAELRAAVAANQPADPEARALFEQAAAVLAA
B30: design_621_7e0052dc-ae49-49a0-b99f-9f3ee649cc2f_2237_dldesign_0_cycle1_af2pred (protein)
chain: MREEINRRMVELSGRINALFPYAQQDPEVNALLGKALGDLLEAHATPDPEEAAELVERAEEYVEAAEARAAALAA
B31: design_621_7e0052dc-ae49-49a0-b99f-9f3ee649cc2f_1985_dldesign_0_cycle1_af2pred (protein)
chain: MAEEAEKLKKEAEKEFEKLKAEAKKYAAANGAKGQLAYQAVVGTGRSALDSLEALADDPERAKKTVEQLLAVAKDLVKSAAA
B32: design_621_7e0052dc-ae49-49a0-b99f-9f3ee649cc2f_1508_dldesign_0_cycle1_af2pred (protein)
chain: AKEEEEEAKKKAESVKKMVEVAKALAEYAKKSTDPQVAKIAANAAIGLANNAIEVGKKYPEAEPYAKEAEKVKEEAKKVIEEK
B33: design_621_7e0052dc-ae49-49a0-b99f-9f3ee649cc2f_452_dldesign_0_cycle1_af2pred (protein)
chain: EEDERRAEELRRRAEEMLEAAKRAASLPPAERARLLGEAARVVEEARELAERDPRYRPVYDLAVAAFNALATAVGRALAAAA
B34: design_621_7e0052dc-ae49-49a0-b99f-9f3ee649cc2f_2349_dldesign_0_cycle1_af2pred (protein)
chain: GEQALQIARAAYVSAKNLLKDAEATENLEDAEKLAELAEAMAKQALEVAKAAAAQSAEAVEYAKKAKEYAEEAKKLVEEKKKA
B35: design_621_7e0052dc-ae49-49a0-b99f-9f3ee649cc2f_1898_dldesign_0_cycle1_af2pred (protein)
chain: ALAEAQRRAERLEREVEEAERRIEEHADDAERLEELAERLERLAHEALRLAATAPNEVAQRAVEIAERAARAAERARATAERLR
B36: design_621_7e0052dc-ae49-49a0-b99f-9f3ee649cc2f_1261_dldesign_0_cycle1_af2pred (protein)
chain: AADSVALGQANAEAMLAVADPSQLPAAAAAIAAASPAVAERARRIGLRLAEAAGADVAAFRAAYDAAVAAAKA
B37: design_621_7e0052dc-ae49-49a0-b99f-9f3ee649cc2f_1011_dldesign_0_cycle1_af2pred (protein)
chain: DLEKKAKEHLEKAKKLAEKAAASNAAEASVYLSQAIEEASKAVELAKKAGPELYKKYSEEATKLVQRASKAVMAKAQAAA
B38: design_621_7e0052dc-ae49-49a0-b99f-9f3ee649cc2f_687_dldesign_0_cycle1_af2pred (protein)
chain: ALEEALERLKKQAEEAEKAGDKEAAKLAKKGAEQMEKAKTDPVAAMQALLAAAAEADKLAPKVGKVANRVAIEAIRGANAIFRAAQ

The target in the assay is CD276, Q5ZPR3.
CD276, Q5ZPR3, sequence (Q5ZPR3 whole entry): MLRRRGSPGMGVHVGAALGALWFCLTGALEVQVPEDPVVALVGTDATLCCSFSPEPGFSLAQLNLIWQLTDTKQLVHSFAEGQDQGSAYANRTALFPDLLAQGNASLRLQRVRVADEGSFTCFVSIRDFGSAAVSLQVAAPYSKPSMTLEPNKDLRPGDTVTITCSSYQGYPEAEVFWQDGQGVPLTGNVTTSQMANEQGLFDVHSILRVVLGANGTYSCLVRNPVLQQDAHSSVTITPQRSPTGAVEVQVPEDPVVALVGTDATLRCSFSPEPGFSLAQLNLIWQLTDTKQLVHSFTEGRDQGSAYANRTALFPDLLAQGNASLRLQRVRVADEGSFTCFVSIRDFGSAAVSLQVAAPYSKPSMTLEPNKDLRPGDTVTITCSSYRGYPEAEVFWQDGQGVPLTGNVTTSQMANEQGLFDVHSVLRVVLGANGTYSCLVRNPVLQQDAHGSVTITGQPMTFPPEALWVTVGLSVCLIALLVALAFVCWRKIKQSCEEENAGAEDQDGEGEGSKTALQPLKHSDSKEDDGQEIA
For the molecule B1, the “binding in a display sort” value was “not found”.

With B2, the “binding in a display sort” value was “not found”.

Regarding B3, the “binding in a display sort” value was “not found”.

For the molecule B4, the “binding in a display sort” value is “not found”.

Regarding B5, the “binding in a display sort” value was “not found”.

On to B6, for which the “binding in a display sort” value was “not found”.

As to B7, the “binding in a display sort” value is “not found”.

Regarding B8, the “binding in a display sort” value is “not found”.

On to B9, for which the “binding in a display sort” value was “not found”.

Turning to B10, the “binding in a display sort” value is “not found”.

Take B11: the “binding in a display sort” value is “not found”.

Regarding B12, the “binding in a display sort” value is “not found”.

Turning to B13, the “binding in a display sort” value is “not found”.

Take B14: the “binding in a display sort” value was “not found”.

In the case of B15, the “binding in a display sort” value is “not found”.

For the molecule B16, the “binding in a display sort” value is “not found”.

Regarding B17, the “binding in a display sort” value is “not found”.

As for B18, the “binding in a display sort” value is “not found”.

On to B19, for which the “binding in a display sort” value is “not found”.

For the molecule B20, the “binding in a display sort” value was “not found”.

As for B21, the “binding in a display sort” value is “not found”.

On to B22, for which the “binding in a display sort” value was “not found”.

As for B23, the “binding in a display sort” value was “not found”.

Regarding B24, the “binding in a display sort” value is “not found”.

Take B25: the “binding in a display sort” value is “binds (active)”.

For the molecule B26, the “binding in a display sort” value is “not found”.

With B27, the “binding in a display sort” value was “not found”.

For B28, the “binding in a display sort” value is “not found”.

On to B29, for which the “binding in a display sort” value is “not found”.

Regarding B30, the “binding in a display sort” value was “not found”.

For B31, the “binding in a display sort” value is “not found”.

As to B32, the “binding in a display sort” value is “not found”.

B33: the “binding in a display sort” value is “not found”.

As for B34, the “binding in a display sort” value was “not found”.

Take B35: the “binding in a display sort” value is “not found”.

In the case of B36, the “binding in a display sort” value is “not found”.

On to B37, for which the “binding in a display sort” value is “not found”.

With B38, the “binding in a display sort” value is “not found”.
